Experiment [1] is described as follows: qHTS assay to identify small molecule antagonists of the vitamin D receptor (VDR) signaling pathway - cell viability counter screen (AID 743225). Further: nearly all actives have a fitted effect of over 50% in size. Put shortly: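 Parallel cytotoxicity test: VDR-UAS-bla HEK 293T, 3 nM (final) 1-alpha,25-dihydroxyvitamin D3 with test compound, 16 h, 37C. Endpoint is CellTiter-Glo luminescence in the same wells.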
Experiment [2] in a line: qHTS assay to identify small molecule agonists of the NFkB signaling pathway - cell viability counter screen (AID 1159515; calls by dose curve; further: series mostly up to about 61 µM; nearly all actives have a fitted effect of over 55% in size). The essentials:
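NFkB-bla ME-180 cells, 2,000/well, were plated overnight at 37 C, 5% CO2, then exposed to compounds in DMSO for 5 hr. After the bla FRET read, CellTiter-Glo was added to the same wells; luminescence was read after 30 min at room temperature.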
(Quantitative high-throughput screening tests each substance at several concentrations.)

Experiment [3] is described as follows: qHTS assay to identify small molecule agonists of the endoplasmic reticulum stress response signaling pathway (AID 1159516; active means well fitted activation curve with a large enough effect in the signal ratio in the repeat runs, not every such curve was filed as active; the % refers to the signal ratio). Put shortly:
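CellSensor ESRE-bla HeLa cells, carrying a beta-lactamase reporter driven by the ER stress response element, were plated overnight and exposed to compounds for 5 hr at 37 C. Reporter activity was read as FRET substrate fluorescence after 2 hr at room temperature.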

Experiment [4] in a line: qHTS assay to identify small molecule agonists of the endoplasmic reticulum stress response signaling pathway - cell viability counter screen (AID 1159517; calls by dose curve; further: series mostly up to about 61 µM; nearly all actives have a fitted effect of over 50% in size). Put shortly: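 Counter-screen wells were identical to the reporter wells. Cells were plated at 1,500 per well and dosed for 5 hr, then read for luminescence 30 min after CellTiter-Glo addition.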
Experiment [5] is described as follows: qHTS assay to identify small molecule antagonists of the retinoid-related orphan receptor gamma (ROR-gamma) signaling pathway - cell viability counter screen (AID 1159520). Further: nearly all actives have a fitted effect of over 50% in size. Put shortly:
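Tet-on ROR gamma CHO cells were given compounds for 2 hr, then doxycycline hyclate at 1 uM final, and incubated 16 hr at 37 C. Viability was measured as ATP content by CellTiter-Glo luminescence.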

Experiment [6] concerns the target Nuclear receptor ROR-gamma (Homo sapiens) (UniProt P51449). Kind of experiment: qHTS assay to identify small molecule antagonists of the retinoid-related orphan receptor gamma (ROR-gamma) signaling pathway (AID 1159521;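 further: CHO cells with doxycycline inducible ROR-gamma driving an RORE luciferase reporter; top concentration of the series differs between compounds; nearly all actives have a fitted effect of over 50% in size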). The essentials: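 Decreased RORE-driven luciferase luminescence indicates antagonism. Tet-on RORγ CHO cells received compound, then 1 uM final doxycycline 2 h later; signal read after 16 h incubation.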

Experiment [7] is described as follows: qHTS assay to identify small molecule agonists of the AP-1 signaling pathway - cell viability counter screen (AID 1159525; calls by dose curve; further: nearly all actives have a fitted effect of over 55% in size). The essentials:
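AP-1-bla ME-180 cells in Opti-MEM with 0.5% dialyzed FBS, compound exposure 5 h at 37 C in 15-point titration. Viability read in the same wells as ATP content by CellTiter-Glo luminescence, normalised to tetra-n-octylammonium bromide and DMSO controls.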

The nature of experiment [8]: qHTS assay to identify small molecule agonists of the AP-1 signaling pathway (AID 1159526; calls by dose curve).
Experiment [9] in a line: qHTS assay to identify small molecule agonists of the RXR signaling pathway - cell viability counter screen (AID 1159529). Put shortly:
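In this parallel viability measure, GeneBLAzer RXR-alpha HEK 293T cells (2% charcoal-stripped FBS) were given a 5 hr preincubation, treated with compounds 16 hr at 37 C, and read by CellTiter-Glo luminescence.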

A short description of experiment [10]: qHTS assay to identify small molecule antagonists of the retinoid acid receptor (RAR) signaling pathway - cell viability counter screen (AID 1159551). Further: nearly all actives have a fitted effect of over 35% in size. Put shortly:
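C3RL4 cells were seeded overnight at 37 C, then treated with compounds plus 1 uM (final) retinol for 6 h at 37 C. Viability was read as ATP by CellTiter-Glo luminescence after 30 min at room temperature.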

Experiment [11] can be described thus: qHTS assay to identify small molecule antagonists of the retinoic acid receptor (RAR) signaling pathway (AID 1159552; further: nearly all actives have a fitted effect of over 50% in size). Put shortly: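 C3RL4 RARE-luc cells, overnight plating; retinol 1 uM final added right after compound; 6 hr 37 C; luciferase read at 30 min RT.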
Experiment [12] in a line: qHTS assay to identify small molecule agonists of the retinoic acid receptor (RAR) signaling pathway (AID 1159553). Put shortly:
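C3RL4 cells carrying a RARE luciferase reporter were plated overnight at 37 C, then exposed to compounds in DMSO for 6 hr at 37 C and 5% CO2. Luminescence was read 30 min after luciferase reagent addition at room temperature.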

Experiment [13] in a line: qHTS assay to identify small molecule antagonists of the estrogen related receptor (ERR) signaling pathway from Tox21 library - cell viability counter screen (AID 1224834). Further: nearly all actives have a fitted effect of over 30% in size. Further: potency means the concentration at half of the fitted maximal effect. Put shortly: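 ERR reporter cells were plated 6 h before compound addition, then exposed to test compounds in DMSO for 17.5 h at 37 C. Viability was read as CellTiter-Fluor fluorescence after a 30-minute incubation at 37 C.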

Experiment [14] deals with Retinoic acid receptor RXR-alpha (Homo sapiens) (UniProt P19793). Briefly: qHTS assay to identify small molecule agonists of the RXR signaling pathway (AID 1159527; calls by dose curve; further: nearly all actives have a fitted effect of over 35% in size). The essentials: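 16 hr incubation of compound-treated RXR-alpha-UAS-bla HEK 293T cells (2% charcoal-stripped FBS, 37 C) preceded a 2 hr room-temperature LiveBLAzer FRET substrate step and blue/green fluorescence measurement.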

The nature of experiment [15]: qHTS assay to identify small molecule antagonists of the estrogen related receptor (ERR) signaling pathway - cell viability counter screen (AID 1224818).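 Further: series mostly up to about 46 µM; viability measured after 17.5 h of compound exposure.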 Put shortly:
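ERR reporter cells plated 6 h at 37 C/5% CO2, then compounds in DMSO pin-transferred and incubated 17.5 h at 37 C. Viability read as CellTiter-Fluor fluorescence after 30 min at 37 C.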

Experiment [16] is described as follows: qHTS assay to identify small molecule antagonists of the estrogen related receptor signaling pathway with the pleiotropic PPARgamma coactivator (PGC) cell viability counter screen (AID 1224822; further: series mostly up to about 46 µM). The essentials: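 PGC/ERR cells were seeded at 2,000 cells/well, rested 6 h at 37 C/5% CO2, then given compounds in DMSO by pin tool and incubated 17.5 h at 37 C. Viability came from CellTiter-Fluor fluorescence after 30 min.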

Records with an inconclusive call do not appear. Activity calls are given as the source filed them. Unless noted, the call rests on the fitted dose curve; in most records, active means well fitted curve in the direction sought with a large enough effect in the repeat runs; inconclusive means weak or mixed curves; inactive means no such curve, though single readings can be large; an effect the other way counts as inactive or inconclusive.

Chain of Retinoic acid receptor RXR-alpha (Homo sapiens) (P19793 whole entry, looked up): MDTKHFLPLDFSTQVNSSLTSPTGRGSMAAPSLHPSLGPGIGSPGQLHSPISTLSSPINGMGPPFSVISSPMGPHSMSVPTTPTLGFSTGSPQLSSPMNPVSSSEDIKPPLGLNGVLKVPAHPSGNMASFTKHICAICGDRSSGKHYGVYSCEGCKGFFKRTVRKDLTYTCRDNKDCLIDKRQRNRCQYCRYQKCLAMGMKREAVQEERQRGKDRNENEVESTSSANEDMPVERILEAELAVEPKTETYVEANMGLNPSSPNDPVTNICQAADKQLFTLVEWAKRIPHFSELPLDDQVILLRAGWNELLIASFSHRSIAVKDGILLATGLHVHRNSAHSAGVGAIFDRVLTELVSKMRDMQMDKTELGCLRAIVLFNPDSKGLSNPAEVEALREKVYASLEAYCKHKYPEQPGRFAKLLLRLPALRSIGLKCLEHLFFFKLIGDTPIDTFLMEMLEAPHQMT

On to `O=C1NC(=O)C2CC=CCC12` (configuration not stated), for which the outcome in [1], in experiment [2], in experiment [3], in [4], in experiment [5] and in [7] was inactive. Besides, the molecule was called inactive in experiment [8] and in experiment [10]. For the same molecule, the Potency entry in [6], in experiment [9], in [11], in [12] and in experiment [13] was “inactive” each time.

`CC1(C)[C@@H]2CC[C@@]1(C)[C@H](O)C2`: the molecule was called inactive in [1], in experiment [2], in [3], in experiment [4], in experiment [5] and in [7]. Also, the outcome in [8] and in experiment [10] was inactive. Moreover, the Potency entry in [6], in experiment [14] and in experiment [9] was “inactive” in each case.

`CC(=O)O[C@@]12CO[C@@H]1C[C@H](O)[C@@]1(C)C(=O)[C@H](O)C3=C(C)[C@@H](OC(=O)[C@H](O)[C@@H](NC(=O)OC(C)(C)C)c4ccccc4)C[C@@](O)([C@@H](OC(=O)c4ccccc4)[C@H]21)C3(C)C`: the result in experiment [1], in [2], in experiment [3], in experiment [4], in experiment [5] and in [7] was inactive. For the same molecule, the molecule was classed as inactive in experiment [8] and in [10]. The Potency entry in experiment [6], in [14] and in experiment [9] was “inactive” throughout.

As to `CCCc1ncc(C[n+]2ccccc2C)c(N)n1`, the result in experiment [1], in experiment [2], in experiment [3], in experiment [4], in [5] and in experiment [7] was inactive. Also, the molecule was classed as inactive in experiment [8] and in experiment [10]. Moreover, the Potency result in experiment [6], in experiment [14] and in experiment [9] was “inactive” in each case.

Regarding `COc1ccccc1OCC1CNC(=O)O1` (configuration not stated), the result in experiment [1], in experiment [2], in [3], in experiment [4], in experiment [5] and in experiment [8] was inactive. Also, in [10], the result was inactive. In addition, the Potency entry in experiment [6], in experiment [14], in experiment [9] and in experiment [13] was “inactive” in each case.

In the case of `O=S(=O)(O)c1cccc(S(=O)(=O)O)c1`, the call in [1], in experiment [2], in experiment [3], in experiment [4], in [5] and in experiment [8] was inactive. For the same molecule, the result in experiment [10] was inactive. The Potency entry in experiment [6], in experiment [14], in experiment [9], in experiment [11] and in experiment [13] was “inactive” throughout.

Take `CC1CCC(CO)CC1` (configuration not stated): the outcome in experiment [1], in [2], in experiment [3], in experiment [4], in experiment [5] and in [7] was inactive. Also, the call in experiment [8] and in [10] was inactive. Also, the Potency entry in experiment [6], in [9], in experiment [11] and in experiment [13] was “inactive” each time.

In the case of `CC(C)NNC(=O)c1ccncc1`, the molecule was classed as inactive in [1], in experiment [2], in [3], in [4], in experiment [5] and in experiment [7]. Further, the call in [8], in experiment [10], in [15] and in [16] was inactive. The Potency entry in experiment [6], in experiment [9] and in [13] was “inactive” throughout.

With `CC1=CC(=O)[C@H]2C[C@@H]1C2(C)C`, the result in [2], in experiment [3], in experiment [4], in experiment [5], in experiment [8] and in [10] was inactive. Moreover, the Potency entry in [6], in [14] and in [9] was “inactive” each time.

On to `O=C(c1ccccc1)C1(O)CCCCC1`, for which the result in experiment [1], in experiment [2], in experiment [3], in [4], in experiment [5] and in experiment [8] was inactive. Also, the outcome in experiment [10] was inactive. Also, the Potency result in [6], in experiment [14], in experiment [9] and in experiment [13] was “inactive” each time.

On to `NC(=O)N[C@@H](CCC(=O)O)C(=O)O`, for which the outcome in [1], in [2], in [3], in experiment [4], in experiment [5] and in [7] was inactive. In addition, the outcome in experiment [8] and in experiment [10] was inactive. The Potency entry in experiment [6], in experiment [14] and in experiment [9] was “inactive” each time.

Take `CCOC(=O)C1=NOC(c2ccccc2)(c2ccccc2)C1`: the result in [1], in experiment [2], in experiment [3], in [4], in experiment [5] and in experiment [8] was inactive. Further, the result in experiment [10] was inactive. The Potency result in experiment [6], in experiment [14], in experiment [9], in experiment [11] and in experiment [13] was “inactive” in each case.

As for `COc1cc(C(=O)NCc2ccc(OCCN(C)C)cc2)cc(OC)c1OC`, the outcome in experiment [1], in experiment [2], in [3], in experiment [4], in [5] and in [7] was inactive. Also, the result in [8] and in [10] was inactive. The Potency entry in [6], in experiment [14] and in [9] was “inactive” each time.

On to `CCCc1nn(C)c2c(=O)[nH]c(-c3cc(S(=O)(=O)N4CCN(C)CC4)ccc3OCC)nc12`, for which the result in experiment [2], in experiment [3], in [4], in [5], in experiment [8] and in experiment [10] was inactive. For the same molecule, the call in [15] and in experiment [16] was inactive. In addition, the Potency entry in [6], in experiment [14], in [9], in experiment [12] and in [13] was “inactive” each time.

Consider `CC1=NN(c2cc(S(=O)(=O)O)ccc2Cl)C(=O)C1N=Nc1ccccc1` (configuration not stated), for which the molecule was called inactive in experiment [1], in experiment [2], in experiment [3], in experiment [4], in experiment [5] and in experiment [8]. In addition, the outcome in experiment [10] was inactive. Besides, the Potency result in [6], in experiment [14], in experiment [9] and in experiment [11] was “inactive” each time. Also, in experiment [13], the Potency was 48.6 µM (active).

In the case of `CCNS(=O)(=O)c1ccc(C)cc1`, the result in [1], in [2], in experiment [3], in experiment [4], in [5] and in experiment [7] was inactive. The result in experiment [8] and in [10] was inactive. In addition, the Potency entry in [6], in experiment [9], in [11] and in experiment [13] was “inactive” in each case.

As for `CN1CCC(=C2c3ccccc3CCc3cccnc32)CC1`, the molecule was classed as inactive in [1], in experiment [2], in experiment [3], in experiment [4], in [5] and in experiment [7]. Further, the molecule was called inactive in experiment [8] and in experiment [10]. Moreover, the Potency entry in experiment [6], in experiment [9] and in experiment [13] was “inactive” throughout.

Regarding `CN(C)CCCN(C)CCCN(C)C`, the outcome in experiment [1], in experiment [2], in experiment [3], in experiment [4], in [5] and in [7] was inactive. Further, the molecule was called inactive in [8] and in experiment [10]. Moreover, the Potency result in [6], in [9] and in [13] was “inactive” in each case.

Turning to `CCCCOCCOC(=O)COc1cc(Cl)c(Cl)cc1Cl`, the molecule was classed as inactive in experiment [2], in experiment [3], in experiment [4], in experiment [5], in experiment [8] and in experiment [10]. For the same molecule, the Potency entry in [6], in experiment [14], in [9], in experiment [11] and in experiment [13] was “inactive” each time.

On to `O=C(O)Cc1csc(-c2ccc(Cl)cc2)n1`, for which the molecule was called inactive in [2], in [3], in [4], in experiment [5], in [7] and in experiment [8]. Also, in [10], the molecule was classed as inactive. Further, the Potency result in experiment [6] and in experiment [9] was “inactive” throughout.

(Values after PubChem BioAssay (Tox21).)
